The record followed here is PubChem BioAssay (EPA / NIEHS).

By AC50 is commonly meant the concentration at which the activity in the assay is half-maximal.

Several values for one entry are separate records, joined by “and”; a condition that tells them apart may be missing. Equal entries are not always repeated. Results filed as inconclusive are left out. Activity calls are given as the source filed them. The calls were made as follows: active = hit-call score of the fitted dose curve at least 0.9, where 1 is the maximum; inconclusive = response in the unintended direction; inactive = score below 0.9.

Sequence of Nuclear receptor subfamily 4 group A member 2 (Homo sapiens) (P43354 whole entry, looked up): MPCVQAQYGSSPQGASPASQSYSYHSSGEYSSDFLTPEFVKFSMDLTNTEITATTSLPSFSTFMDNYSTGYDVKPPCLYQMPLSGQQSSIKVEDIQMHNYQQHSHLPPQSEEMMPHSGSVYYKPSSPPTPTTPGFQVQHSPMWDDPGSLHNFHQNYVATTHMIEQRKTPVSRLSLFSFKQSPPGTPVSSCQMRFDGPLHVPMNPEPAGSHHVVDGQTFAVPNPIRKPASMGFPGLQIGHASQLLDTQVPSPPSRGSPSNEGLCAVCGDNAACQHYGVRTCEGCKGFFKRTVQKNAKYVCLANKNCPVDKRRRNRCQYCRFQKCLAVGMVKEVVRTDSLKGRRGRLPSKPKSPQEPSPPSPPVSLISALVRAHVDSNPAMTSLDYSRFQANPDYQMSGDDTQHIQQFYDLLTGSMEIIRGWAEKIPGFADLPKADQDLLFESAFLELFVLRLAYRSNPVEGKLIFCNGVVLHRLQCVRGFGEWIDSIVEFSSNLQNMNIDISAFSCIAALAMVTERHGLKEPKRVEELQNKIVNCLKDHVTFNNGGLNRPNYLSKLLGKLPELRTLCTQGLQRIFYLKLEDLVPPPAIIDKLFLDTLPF

This test has as its target Nuclear receptor subfamily 4 group A member 2 (Homo sapiens) (UniProt P43354). Briefly: ATG_NURR1_TRANS: Attagene TRANS-FACTORIAL HepG2 Assay for human Nuclear Receptor Related Protein 1 (NURR1) (AID 2282985). To be noted: HepG2 Attagene TRANS reporter, mRNA readout. The protocol:
ATG_TRANS is a cell-based, multiplexed-readout assay that uses HepG2, a human liver cell line, with measurements taken at 24 hours after chemical dosing in a 24-well plate.ATG_NURR1_TRANS is one of 30 assay component(s) measured or calculated from the ATG_TRANS assay. It is designed to make measurements of mRNA induction, a form of inducible reporter, as detected with fluorescence intensity signals by Reverse transcription polymerase chain reaction (RT-PCR) and Capillary electrophoresis technology.Data from the assay component ATG_NURR1_TRANS was analyzed into 1 assay endpoint. This assay endpoint, ATG_NURR1_TRANS, was analyzed in the positive analysis fitting direction relative to DMSO as the negative control and baseline of activity. Using a type of inducible reporter, measures of mRNA for gain-of-signal activity can be used to understand the reporter gene at the transcription factor-level as they relate to the gene NR4A2. Furthermore, this assay endpoint can be referred to as a primary readout, because this assay has produced multiple assay endpoints where this one serves a reporter gene function. To generalize the intended target to other relatable targets, this assay endpoint is annotated to the nuclear receptor intended target family, where the subfamily is orphan.
Human liver HepG2 cells are transiently transfected with multiple reporter transcription units (MRTUs) in 6-well plates using FuGene 6 reagent (Roche; 3 ml FuGene/1 mg DNA). The MRTU constructs are regulated by a cis-regulating element (promoter). […] A major difference between the CIS and TRANS system is that in CIS activities of endogenous TFs are measured, whereas the TRANS assay evaluates changes in activities of exogenous, chimeric NR-Gal4 proteins. […] At the end of 24 hour incubation, total RNA was isolated using TriZol reagent (Invitrogen). The isolated RNA is then reverse-transcribed using oligo(dT) primer and Mo-MLV reverse transcriptase (Invitrogen) with DNAse I (Ambion) treatment for 30 min. The one-tenth of the produced cDNA was amplified by PCR using Taq DNA polymerase (Invitrogen) and two reporter sequence-specific primers. The PCR products were fluorescently labeled by primer extension with 6-arboxyfluorescein (6-FAM) 5'-labeled reporter sequence-specific primer (2 min at 95 C, 20 s at 68 C and 10 min at 72 C) and these products were digested with 5U of HpaI (New England Biolabs) for 2h at 37 C. The fragments were purified using Qiaquick PCR columns (Qiagen), analyzed on an ABI 3130xL genetic analyzer (Applied Biosystems) with peak positions identified by using a set of X-rhodamine (ROX)-labeled MapMarker1000 molecular weight standards (BioVentures). The raw capillary electrophoresis data was processed using Attagraph software (Attagene).
Turning to `COc1cc(CCC(=O)CC(=O)CCc2ccc(O)c(OC)c2)ccc1O`, the molecule was classed as inactive.

Consider `OC1CCC(C2CCCCC2)CC1` (stereo not given), for which the outcome was inactive.

On to `CCCCC(CC)COC(=O)CCCCC(=O)OCC(CC)CCCC` (stereo not given), for which the result was inactive.

Take `CC[C@H](c1ccc(O)cc1)[C@@H](CC)c1ccc(O)cc1`: the outcome was inactive.

Take `CCCCCCCCCCCCc1ccccc1S(=O)(=O)O`: the molecule was classed as inactive.

With `CC#C[C@]1(O)CC[C@H]2[C@@H]3CCC4=CC(=O)CCC4=C3[C@@H](c3ccc(N(C)C)cc3)C[C@@]21C`, the result was inactive.

`CCCCCCC(=O)O`: the call was inactive.

Consider `CN1CCN(c2ccccc2/C=C2\SCCN(c3ccc(Cl)c(Cl)c3)C2=O)CC1`, for which the outcome was inactive.

Turning to `COC(=O)CCCCC(=O)OC`, the call was inactive.

For the molecule `CCCCCCCCOC(=O)CCCCCCCCC(=O)OCCCCCCCC`, the call was inactive.

Regarding `CCCCC[C@H](O)CC(=O)CCc1ccc(O)c(OC)c1`, the molecule was classed as inactive.

Turning to `FC(F)(I)C(F)(F)C(F)(F)C(F)(F)C(F)(F)C(F)(F)I`, the AC50 is 20.8 µM (active).

Turning to `OCCC(F)(F)C(F)(F)C(F)(F)C(F)(F)C(F)(F)C(F)(F)C(F)(F)C(F)(F)F`, the call was inactive.

In the case of `CN(C)C=O`, the AC50 was 7.38 µM (active).

Take `CCCCCCCC(=O)O`: the call was inactive.

Turning to `CCc1nn(C2CCCCC2)c2cc(C3(C#N)CCC(C(=O)O)CC3)ccc12` (stereo not given), the molecule was called inactive.

In the case of `CCC(C)(C)C1CCC(O)CC1` (stereo not given), the call was inactive.

Regarding `CC(C)(C)c1ccc(O)c(C(C)(C)C)c1`, the AC50 was 9.6 µM (active).

For the molecule `C[C@@H]1C[C@H]2[C@@H]3CCC4=CC(=O)C=C[C@]4(C)[C@@]3(F)[C@@H](O)C[C@]2(C)[C@@]1(O)C(=O)COP(=O)(O)O`, the result was inactive.

For `CC(=O)CC(C)(C)O`, the molecule was classed as inactive.

Regarding `CC(C)(C)c1cc(C(C)(C)C)c(O)c(C(C)(C)C)c1`, the AC50 was 431 nM (active) and 1.32 µM (active).

Regarding `Oc1cc2ccccc2c2ccccc12`, the molecule was classed as inactive.

For the molecule `NC(=O)N(O)[C@@H]1C=C[C@H](Oc2cccc(Oc3ccc(F)cc3)c2)C1`, the result was inactive.

Turning to `ClC1=C(Cl)C(Cl)(Cl)C(Cl)=C1Cl`, the result was inactive.

With `OCCC(F)(F)C(F)(F)C(F)(F)C(F)(F)C(F)(F)C(F)(F)F`, the call was inactive.

As for `O=C(O)c1ccccc1C(c1ccc(O)cc1)c1ccc(O)cc1`, the result was inactive.

In the case of `NCC(F)(F)C(F)(F)C(F)(F)C(F)(F)C(F)(F)C(F)(F)C(F)(F)F`, the outcome was inactive.

Turning to `Oc1cccc(O)c1`, the molecule was classed as inactive.

In the case of `Cc1cc(CCN2CCN(c3nsc4ccccc34)CC2)cc2c1NC(=O)CC2(C)C`, the call was inactive.

Consider `CC(C)(C)c1cccc(C(C)(C)C)c1O`, for which the molecule was classed as inactive.

For the molecule `O=C(/C=C/c1ccc(O)cc1)CC(=O)/C=C/c1ccc(O)cc1`, the molecule was classed as inactive.

On to `CC[C@H](C)[C@@H](C(=O)O)n1sc2ccccc2c1=O`, for which the call was inactive.

Take `CCCCCCCCCCCCCC[N+](C)(C)C`: the AC50 was 26.9 µM (active).

In the case of `C#C[C@]1(O)CC[C@H]2[C@@H]3CCC4=CC(=O)CC[C@@H]4[C@H]3CC[C@@]21C`, the outcome was inactive.

In the case of `O=C(O)Cc1cc(I)c(Oc2cc(I)c(O)c(I)c2)c(I)c1`, the AC50 is 23.6 µM (active).

For `COCC(C)O` (stereo not given), the result was inactive.

Turning to `CC1=C(/C=C/C(C)=C/C=C/C(C)=C/C(=O)O)C(C)(C)CCC1`, the AC50 is 57.2 nM (active) and 278 nM (active).

`CCCOc1sc(C(=O)N2CCC(c3cc(CN)ccc3F)CC2)c(C)c1Br`: the result was inactive.

For `Cc1ccc(S(=O)(=O)O)c(C)c1`, the call was inactive.

As to `Cc1oc(-c2ccccc2)nc1CCOc1ccc(C[C@H](Nc2ccccc2C(=O)c2ccccc2)C(=O)O)cc1`, the AC50 is 19.9 µM (active).
